Shown is part of a subset that was picked to be rich in hits.
TbREL1 inh: TbREL1 inhibition, primary screen; P86926; TbREL1 RNA ligation, FRET fluorescence; inhibition, % at 9.66 µM; actives 0.49% (n = 89,000); AID 1117264;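 active means inhibition above the mean inhibition across all screened compounds plus 3 SD, cut at about 11% in these data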;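 further: 0% = plate median of test wells and 100% = NSC42067 control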
Target sequence (P86926 whole entry, looked up): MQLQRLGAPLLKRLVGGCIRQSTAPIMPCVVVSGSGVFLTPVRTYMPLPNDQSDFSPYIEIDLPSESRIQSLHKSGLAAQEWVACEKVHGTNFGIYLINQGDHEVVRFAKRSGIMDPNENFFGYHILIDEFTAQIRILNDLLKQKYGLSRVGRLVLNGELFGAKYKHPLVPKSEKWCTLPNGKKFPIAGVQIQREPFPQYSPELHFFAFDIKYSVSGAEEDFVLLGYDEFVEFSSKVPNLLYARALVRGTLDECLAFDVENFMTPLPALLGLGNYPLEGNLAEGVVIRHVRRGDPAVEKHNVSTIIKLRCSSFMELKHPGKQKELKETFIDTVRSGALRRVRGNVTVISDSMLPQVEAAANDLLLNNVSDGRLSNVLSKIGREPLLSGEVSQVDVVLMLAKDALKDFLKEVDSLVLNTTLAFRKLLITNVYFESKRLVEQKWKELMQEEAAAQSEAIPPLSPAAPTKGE
TbREL1 confirm: TbREL1 inhibition, confirmation; actives 37% (n = 390); inhibition, % at 9.66 µM; shares compounds with TbREL1 inh; TbREL1 RNA ligation, FRET fluorescence;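 active means mean inhibition across replicates above a set limit taken from the earlier primary screen, cut at about 11% in these data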;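 further: 0% = REL1 with substrate and DMSO and 100% = REL1 plus control inhibitor NSC42067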
Starred values were filed as active, the others as inactive.

SMILES	TbREL1 inh	others
COc1ccc(NC(=S)N(CCCN2CCCC2)Cc2cccs2)cc1	-3.1
Nc1ccn([C@@H]2O[C@H](C(=O)NCc3ccc4c(c3)OCO4)[C@@H](O)[C@H]2O)c(=O)n1	3.5
CCN1C[C@@H]2[C@@H]3C(=O)N(Cc4ccccc4)C(=O)[C@@H]3[C@](CC)(C1=O)N2C(=O)c1ccc(F)cc1	0.2
CC1CN(C(=O)CNC(=O)COc2ccccc2)CC(C)O1 (stereo unspecified)	4.3
O=C(Nc1ccccc1)c1cccc2c(-c3cccnc3)coc12	-0.6
COC(=O)C1=C(C)N(Cc2ccc(Cl)cc2)C(=S)NC1c1ccc(Cl)cc1 (stereo unspecified)	-3.8
COc1ccc(-n2c(SCC(=O)N3CCCCC3C)nnc2-c2ccncc2)cc1 (stereo unspecified)	-4.4
COc1ccc(C=Nn2c(-c3ccc(F)cc3)n[nH]c2=S)cc1OCc1ccccc1	-1.8
C[C@@H]1O[C@@H](Oc2c(-c3cc(O)c(O)c(O)c3)oc3cc(O)cc(O)c3c2=O)[C@H](O)[C@H](O)[C@H]1O	53.9*	TbREL1 confirm=35.6*
CC(=O)Nc1ccc(-c2ccnc3c2CC(C(=O)NCc2ccccc2)O3)cc1 (stereo unspecified)	0.2
CC1CCN(C2CCN(S(=O)(=O)c3ccc(C(F)(F)F)cc3)CC2)CC1	24.4*	TbREL1 confirm=0.5
O=C(COC(=O)CC1CCCC1)Nc1ccc(Cl)cc1	1.7
CC(C)(C)c1csc(NC(=O)Cn2c(=O)oc3ccccc32)n1	5.6
CC1(C(=O)NS(=O)(=O)c2ccc3ccccc3c2)CCN1C(=O)Cc1ccc(Cl)cc1Cl (stereo unspecified)	0.7
CCC(C)[C@H]1CN=C(N)N1CCc1cccc2ccccc12 (stereo partly specified)	12.5*	TbREL1 confirm=7.5
COc1cc(-c2nnc(SCC(=O)N3C(C)CCCC3C)o2)cc(OC)c1OC (stereo unspecified)	-1.2
CCCC1S/C(=N/N=C/c2ccco2)NC1=O (stereo unspecified)	1.9
O=C(SCC(O)C(O)CS)c1cccs1 (stereo unspecified)	17.8*	TbREL1 confirm=3.7
O=C1NC[C@@H](CCCCN2C[C@H](Cc3ccccc3)N(CCc3ccc(O)cc3)C(=O)C2=O)N(Cc2ccccc2)C1=O	-3.3
O=C(Nc1ccc(F)cc1)C(c1ccnc2ccccc12)N1CCN(C(=O)c2ccco2)CC1 (stereo unspecified)	1.7
COc1cc2nc(N(CCCN(C)C)C(=O)c3ccc(S(=O)(=O)N4CCc5ccccc5C4)cc3)sc2cc1OC	-1.9
O=C1c2ccccc2C(=O)N1CCC#Cc1ccc2cc(CCO)oc(=O)c2c1	-0.1
COC(=O)[C@@]12CCCCC3=C1N(CCC3)C(=O)[C@H]2CC(=O)NCc1cccc(C(F)(F)F)c1	-5.7
COC(=O)c1cccc(-c2ccc(/C=N/N3C(=O)C4C5C=CC(C6CC56)C4C3=O)o2)c1 (stereo unspecified)	-2.1
CCC[C@H]1[C@@H](NCc2cccs2)CC[C@@]23CCCN2C(=O)CCC[C@@H]13	-3.4
SMILES	TbREL1 inh	others
COc1cc([N+](=O)[O-])cc2cc(C(=O)N3CCN=C3c3ccccc3)c(=O)oc12	11.4*	TbREL1 confirm=2.5
NC(=O)[C@@H]1CC2(CC(c3cccc(NC(=O)CC(c4ccccc4)c4ccccc4)c3)=NO2)CN1C(=O)c1ccc(Cl)cc1 (stereo partly specified)	0.5
COC(=O)[C@@H](CC(C)C)CP(=O)(OC)[C@@H](C)NC(=O)OCc1ccccc1 (stereo partly specified)	4.8
Oc1ccc(/C=N/N(Cc2ccccc2)c2ccccc2)c(O)c1O	-4.4
COc1ccc(C[C@H]2CN3C(=NC[C@@H]3C(C)C)N2C[C@H](C)NC(=O)c2ccc(C)c(Br)c2)cc1	13.1*	TbREL1 confirm=19.7*
COc1ccccc1C(=O)NCC(=O)NNC(=O)c1cccs1	1.2
C[C@H]1C2CC(OC(=O)Nc3cccc(Cl)c3)C(C2)[C@H]2CCCCN21 (stereo partly specified)	8.4
OCCNCCOCCOc1ccccc1-c1ccccc1	3.0
COC(=O)[C@]12C[C@H](CC(=O)N3CCOCC3)C(=O)N(Cc3ccc4c(c3)OCO4)C1=C[C@H](C(C)C)O[C@@H]2C1CC1	-0.8
C=CCCC(=O)N[C@H]1CC[C@@]23CCCN2C(=O)CCC[C@H]3[C@H]1C	-2.5
CC(C)c1nnc(NC(=O)CCC(=O)NCc2ccc3c(c2)OCO3)s1	17.6*	TbREL1 confirm=4.5
Nc1ccc2c(c1)nnn2-c1ccccc1	-0.8
CCC[C@H]1[C@@H](OC(=O)NCc2ccc(C(F)(F)F)cc2)CC[C@@]23CCCN2C(=O)CCC[C@@H]13	0.6
CCN=c1scc(C)n1/N=C/c1ccc(O)c(O)c1O	13.1*	TbREL1 confirm=24.3*
Cc1ccc(Cn2c(=O)n(Cc3ccc(C(=O)NCC4COC4)cc3)c(=O)c3ccccc32)cc1	10.6
CC(C)C[C@H](NC1(C(=O)NC2CCCCC2)CCN(C)CC1)C(=O)NCC(c1ccccc1)c1ccccc1	17.3*	TbREL1 confirm=17.6*
CCC(C)NC(=O)C1CCN(S(=O)(=O)c2cccnc2)CC1 (stereo unspecified)	1.7
Cc1ccc(-c2nnc(SCC(=O)Nc3ccc4c(c3)OCCO4)n2-c2ccc(Cl)cc2)cc1	1.2
CC(C)C[C@H](NC1(C(=O)NC2CCCCC2)CCCCC1)C(=O)NCC(c1ccccc1)c1ccccc1	-0.8
Nc1ccc(-c2nc3ccc(-c4nc5ccccc5o4)cc3[nH]2)cc1	2.9
Cc1nc(SCC(=O)N(C)c2ccccc2)[nH]c(=O)c1C	-2.4
COc1ccc(NC(=O)Nc2c(C)n(C)n(-c3ccccc3)c2=O)c(OC)c1	1.9
Cc1cc(C(=O)N/N=C/c2ccc(O)c(O)c2O)c(C)n1-c1ccccc1	0.9
Cc1ccc(C)c(S(=O)(=O)N2CCCC2CNC(=O)C(=O)NC2CC2)c1 (stereo unspecified)	1.3
CCCN(C(=O)c1cc(Cl)nc2ccccc12)C1CCS(=O)(=O)C1 (stereo unspecified)	5.0
SMILES	TbREL1 inh	others
COC(=O)c1cccc(-c2ccc(C(c3c(C)[nH][nH]c3=O)c3c(C)[nH][nH]c3=O)o2)c1	14.5*	TbREL1 confirm=8.6
Cc1sc2nc(SCC(=O)c3ccc(O)c(O)c3)n(C)c(=O)c2c1C	3.6
O=C1NC[C@@H](CCCCN2C[C@H](Cc3ccccc3)N(CCC3CCCCC3)C(=O)C2=O)N(CCc2ccc(O)cc2)C1=O	-0.9
Cc1ccc(OCC(=O)NCCNC(=O)c2ccccn2)cc1	1.4
CCOc1ccc(OCCSc2nc(C)cc(=O)[nH]2)cc1	11.1*	TbREL1 confirm=3.2
CN(C(=O)COC(=O)c1cccs1)c1c(N)n(Cc2ccccc2)c(=O)[nH]c1=O	-1.1
O=C(O)CCCNC(=O)Nc1ccccc1	0.9
Cc1cc2c(s1)c1cnn(Cc3c(Cl)ccc(C)c3F)c(=O)c1n2C	1.2
C/C(CC(=O)Nc1ccccn1)=N\NC(=O)c1ccccc1O	22.3*	TbREL1 confirm=5.2
COc1cc(OC)cc(C(=O)NNC(=O)C2CCCC2)c1	-0.1
C#CCOCCOCCOCCNc1nc(N2CCN(C(=O)[C@H]([C@@H](C)CC)n3cc([C@@H](N)Cc4ccc(O)cc4)nn3)CC2)nc(N2CCN(C(=O)[C@H]([C@@H](C)CC)n3cc([C@@H](N)Cc4ccc(O)cc4)nn3)CC2)n1	8.8
COc1ccc(C(CNC(=O)c2ccc(Br)o2)N2CCN(C)CC2)cc1 (stereo unspecified)	-1.7
Clc1nssc1=Nc1nncs1	18.2*	TbREL1 confirm=19.3*
COC(=O)[C@H]1C[C@]2(C(C=C(C)C)S(=O)(=O)c3ccccc3)c3ccccc3N[C@H]2N1 (stereo partly specified)	-1.0
COc1cc2c(cc1OC)C(c1ccc(-c3ccc(Cl)c(Cl)c3)o1)=NCC2	13.6*	TbREL1 confirm=24.2*
C[C@@H]1C=CCCO[C@]12C(=O)Nc1ccccc12	0.0
COc1cccc2sc(N(CCCN(C)C)C(=O)c3ccc(S(=O)(=O)N4CCc5ccccc5C4)cc3)nc12	4.6
Cc1cccc(S(=O)(=O)NC(=O)C2(C)CCN2C(=O)c2sccc2C)c1 (stereo unspecified)	-0.7
CN(C)CCCN(C(=O)c1ccc(C(=O)c2ccccc2)cc1)c1nc2c(F)cccc2s1	3.6

Bioassay records (PubChem)
